Assay [1] in a line: ATG_PBREM_CIS: Attagene CIS-FACTORIAL HepG2 Assay for human Phenobarbital-responsive Enhancer Module (PBREM) (AID 2282955). As to conditions: HepG2 PBREM cis-reporter, Attagene multiplexed transcription; actives raise or lower the signal. An outline of the steps: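 Cells were transfected with cis-element reporter units and treated for 24 h, after which RNA was extracted and reporter transcripts measured by RT-PCR and capillary electrophoresis.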

In assay [2] the target is Paired box protein Pax-6 (Homo sapiens) (UniProt P26367). The assay can be described thus: ATG_Pax6_CIS: Attagene CIS-FACTORIAL HepG2 Assay for human Paired Box 6 (PAX6) (AID 2282956). As to conditions: HepG2 CIS-FACTORIAL PAX6 reporter transcription, RNA readout; actives raise or lower the signal. An outline of the steps: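 After twenty-four hours of chemical exposure, transfected HepG2 cells are harvested for RNA. Cis-promoter reporter transcripts are amplified, fluorescently labelled and sized by capillary electrophoresis, with gain and loss of signal scored against DMSO.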

The nature of assay [3]: ATG_PXRE_CIS: Attagene CIS-FACTORIAL HepG2 Assay for human Pregnane X Receptor Element (PXRE) (AID 2282957). As to conditions: HepG2 Attagene CIS-FACTORIAL PXRE reporter, mRNA; actives raise or lower the signal. An outline of the steps:
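HepG2 cells transiently transfected with cis-element-driven multiplexed reporter units; after 24 h chemical exposure, reporter mRNA measured by RT-PCR, 6-FAM labelling, HpaI digestion and capillary electrophoresis. Bidirectional fitting relative to DMSO.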

Assay [4] is described as follows: ATG_PPRE_CIS: Attagene CIS-FACTORIAL HepG2 Assay for human Peroxisome Proliferator-activated Response Element (PPRE) (AID 2282958). As to conditions: HepG2 PPRE cis-element reporter, Attagene transcription factor profiling; actives raise or lower the signal. An outline of the steps: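 In this cell-based multiplex, a PPRE cis element drives a reporter sequence in transiently transfected HepG2 cells. Following 24 h treatment, labeled cDNA amplicons are sized and quantified by capillary electrophoresis, with DMSO defining baseline.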

Assay [5] in a line: ATG_RORE_CIS: Attagene CIS-FACTORIAL HepG2 Assay for human RAR-related Orphan Receptor Element (RORE) (AID 2282959). As to conditions: HepG2 Attagene cis-factorial RORE reporter, mRNA; actives raise or lower the signal. An outline of the steps:
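Endogenous factor activity at a cis response element is read as reporter transcript levels in HepG2 cells, 24 h post-dose. Transcripts are quantified by RT-PCR with capillary electrophoresis, and data fitted in both directions against DMSO.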

A short description of assay [6]: ATG_Sox_CIS: Attagene CIS-FACTORIAL HepG2 Assay for human SRY-box transcription factor (SOX) (AID 2282960). As to conditions: HepG2 Attagene cis-factorial SOX reporter, mRNA; actives raise or lower the signal. An outline of the steps: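 Measures mRNA induction of a SOX1-associated reporter in HepG2 after 24 h dosing. Fluorescently labelled RT-PCR fragments are separated by capillary electrophoresis, and gain or loss relative to DMSO control is fitted.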

Assay [7] deals with Transcription factor Sp1 (Homo sapiens) (UniProt P08047). The assay can be described thus: ATG_Sp1_CIS: Attagene CIS-FACTORIAL HepG2 Assay for human Specificity Protein 1 (Sp1) (AID 2282961). As to conditions: HepG2 Sp1 cis-reporter transcription, actives raise or lower the signal. An outline of the steps: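 Cells: HepG2, transiently transfected with cis-regulated multiplexed reporters. Exposure: 24 h. Detection: reporter transcripts amplified, fluorescently labeled, restriction-digested and sized by capillary electrophoresis. Analysis: bidirectional fit relative to DMSO.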

A short description of assay [8]: ATG_SREBP_CIS: Attagene CIS-FACTORIAL HepG2 Assay for human Sterol Regulatory Element Binding (SREBP) (AID 2282962). As to conditions: HepG2 Attagene cis-factorial SREBP reporter, mRNA; actives raise or lower the signal. An outline of the steps: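 Twenty-four hours after chemical dosing of transfected HepG2 cultures, reporter RNA was converted to cDNA, amplified, end-labelled with 6-FAM and resolved by capillary electrophoresis. Responses were fitted relative to DMSO.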

The target in assay [9] is Signal transducer and activator of transcription 3 (Homo sapiens) (UniProt P40763). The assay can be described thus: ATG_STAT3_CIS: Attagene CIS-FACTORIAL HepG2 Assay for human Signal Transducer and Activator of Transcription 3 (STAT3) (AID 2282963). As to conditions: HepG2, Attagene cis-factorial STAT3 reporter transcription; actives raise or lower the signal. An outline of the steps:
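Endogenous STAT3-responsive cis-element activity was read in transiently transfected HepG2 cells after 24 h treatment. Reporter transcripts were quantified via RT-PCR and capillary electrophoresis, with DMSO as negative control and bidirectional curve fitting.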

The nature of assay [10]: ATG_TA_CIS: Attagene CIS-FACTORIAL HepG2 Assay for human TA Basal Promoter (AID 2282964). As to conditions: HepG2 Attagene CIS-factorial TA basal promoter reporter; actives raise or lower the signal. An outline of the steps: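 Read-out: fluorescent reporter-transcript fragments resolved by capillary electrophoresis after RT-PCR and HpaI digestion. Source: HepG2 cells carrying transiently transfected multi-reporter cis constructs, treated 24 h. Endpoint fitted bidirectionally relative to DMSO.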

Assay [11] in a line: ATG_TCF_b_cat_CIS: Attagene CIS-FACTORIAL HepG2 Assay for human T-Cell-Factor with beta-catenin (TCF/b-cat) (AID 2282965). As to conditions: HepG2 TCF/beta-catenin cis-reporter transcription, actives raise or lower the signal. An outline of the steps:
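Endogenous transcription factor activity is captured through cis-promoter reporter constructs transiently introduced into human HepG2 liver cells. Induced reporter mRNA is measured after 24 h and fitted bidirectionally relative to DMSO.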

Assay [12] can be described thus: ATG_TGFb_CIS: Attagene CIS-FACTORIAL HepG2 Assay for human Transforming Growth Factor (TGF) (AID 2282967). As to conditions: HepG2 Attagene CIS TGFb reporter, mRNA transcription; actives raise or lower the signal. An outline of the steps:
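Transient MRTU transfection of HepG2 (FuGene 6). Dose 24 h. TriZol RNA, oligo(dT) RT, PCR, 6-FAM primer extension, HpaI cut, CE. Bidirectional fit, DMSO = baseline.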

A short description of assay [13]: ATG_VDRE_CIS: Attagene CIS-FACTORIAL HepG2 Assay for human Vitamin D Receptor Element (VDRE) (AID 2282968). As to conditions: HepG2 VDRE cis-reporter transcription, actives raise or lower the signal. An outline of the steps: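 Reporter mRNA induction, quantified by capillary electrophoresis of fluorescently labelled RT-PCR products, was read 24 h after dosing HepG2 cells carrying transiently transfected cis-regulated reporter units; gain or loss relative to DMSO.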

Assay [14] deals with Estrogen receptor (Homo sapiens) (UniProt P03372). Kind of assay: ATG_ERa_TRANS: Attagene TRANS-FACTORIAL HepG2 Assay for human Estrogen Receptor alpha (ERa) (AID 2282970; active means hit-call score of the fitted dose curve at least 0.9, where 1 is the maximum). As to conditions: HepG2 Attagene TRANS ERa GAL4 reporter, mRNA. An outline of the steps: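 HepG2 cells transiently transfected with multiplexed GAL4-UAS reporter units read out chimeric NR-Gal4 activity. After 24 h compound exposure, reporter mRNA was quantified by RT-PCR, 6-FAM labeling, HpaI digestion and capillary electrophoresis, relative to DMSO.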

Assay [15] addresses Steroid hormone receptor ERR1 (Homo sapiens) (UniProt P11474). The assay can be described thus: ATG_ERRa_TRANS: Attagene TRANS-FACTORIAL HepG2 Assay for human Estrogen-Related Receptor alpha (ERRa) (AID 2282971; active means hit-call score of the fitted dose curve at least 0.9, where 1 is the maximum). As to conditions: HepG2 Attagene TRANS reporter, ERRa transactivation. An outline of the steps: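 HepG2 cells transiently transfected with GAL4-UAS reporter units and chimeric NR-Gal4 constructs; after 24 hour compound incubation, reporter mRNA quantified by RT-PCR, fluorescent labelling and capillary electrophoresis, gain of signal versus DMSO.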

Assay [16] concerns the target X-box-binding protein 1 (Homo sapiens) (UniProt P17861). The assay can be described thus: ATG_Xbp1_CIS: Attagene CIS-FACTORIAL HepG2 Assay for human X-box Binding Protein 1 (XBP1) (AID 2282972). As to conditions: HepG2 XBP1 cis-element reporter, Attagene multiplex; actives raise or lower the signal. An outline of the steps: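 After a 24-hour chemical exposure of HepG2 cells carrying cis-regulated reporters, reporter mRNA levels are assessed. Quantification uses RT-PCR, 6-FAM labelling and capillary electrophoresis. Gain- or loss-of-signal is fitted against DMSO.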

The nature of assay [17]: ATG_M_19_TRANS: Attagene TRANS-FACTORIAL HepG2 Assay for M19 Transcription Factor (Internal Marker) (AID 2282974; active means hit-call score of the fitted dose curve at least 0.9, where 1 is the maximum). As to conditions: HepG2 Attagene TRANS-FACTORIAL M19 internal marker reporter. An outline of the steps: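 Reporter mRNA induction was measured in transfected HepG2 cells 24 h after dosing. Endpoint fitted upward relative to DMSO and serves as a background control within the multiplexed TRANS panel.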

The nature of assay [18]: ATG_GAL4_TRANS: Attagene TRANS-FACTORIAL HepG2 Assay for GAL4 (Internal Marker) (AID 2282976; active means hit-call score of the fitted dose curve at least 0.9, where 1 is the maximum). As to conditions: HepG2 Attagene TRANS GAL4 internal marker reporter. An outline of the steps: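 Background-control readout: GAL4-UAS reporter transcript in transiently transfected HepG2 cells after 24 h compound exposure. Measured by RT-PCR, 6-FAM primer extension, HpaI digest and capillary electrophoresis; gain-of-signal fit versus DMSO.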

A short description of assay [19]: ATG_TAL_CIS: Attagene CIS-FACTORIAL HepG2 Assay for human TAL Basal Promoter (AID 2282966).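 Further: background control endpoint measuring basal TAL promoter reporter mRNA not a specific factor.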 As to conditions: HepG2 Attagene cis-factorial TAL promoter reporter; actives raise or lower the signal. An outline of the steps:
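HepG2 cells transiently transfected with multiplexed cis-promoter reporter units, dosed 24 h. Reporter mRNA quantified by RT-PCR, 6-FAM labelling, HpaI digestion and capillary electrophoresis; TAL basal promoter serves as background control, fitted bidirectionally versus DMSO.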

Assay [20] addresses Nuclear receptor subfamily 1 group I member 3 (Homo sapiens) (UniProt Q14994). The assay can be described thus: ATG_CAR_TRANS: Attagene TRANS-FACTORIAL HepG2 Assay for human Constitutive Androstane Receptor (CAR) (AID 2282969; active means hit-call score of the fitted dose curve at least 0.9, where 1 is the maximum;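 further: activators raise reporter mRNA above DMSO so AC50 marks induction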). As to conditions: HepG2 Attagene TRANS-FACTORIAL CAR reporter. An outline of the steps:
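Readout is reporter mRNA induction, quantified by fluorescent primer extension and capillary electrophoresis after RT-PCR. Cells were HepG2 transiently carrying chimeric NR-Gal4 constructs with GAL4-UAS reporters, treated for 24 h; activity scored upward from DMSO.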

Results filed as inconclusive are left out. Activity calls are given as the source filed them. How the source made its calls, unless noted: active means hit-call score of the fitted dose curve at least 0.9, where 1 is the maximum; inactive means score below 0.9.

Sequence of Paired box protein Pax-6 (Homo sapiens) (P26367 whole entry, looked up): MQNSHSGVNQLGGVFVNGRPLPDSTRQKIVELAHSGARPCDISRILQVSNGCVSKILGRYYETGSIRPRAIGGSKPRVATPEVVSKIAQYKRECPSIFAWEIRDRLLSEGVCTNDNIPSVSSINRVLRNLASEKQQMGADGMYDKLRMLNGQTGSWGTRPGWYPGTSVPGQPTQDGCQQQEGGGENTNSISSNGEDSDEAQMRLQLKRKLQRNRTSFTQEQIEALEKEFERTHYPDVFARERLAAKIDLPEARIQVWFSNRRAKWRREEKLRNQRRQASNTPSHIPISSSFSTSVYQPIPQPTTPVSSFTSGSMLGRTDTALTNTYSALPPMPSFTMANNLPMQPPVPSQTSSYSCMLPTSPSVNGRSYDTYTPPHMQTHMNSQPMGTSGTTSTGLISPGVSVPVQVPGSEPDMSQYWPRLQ
Sequence of Signal transducer and activator of transcription 3 (Homo sapiens) (P40763 whole entry, looked up): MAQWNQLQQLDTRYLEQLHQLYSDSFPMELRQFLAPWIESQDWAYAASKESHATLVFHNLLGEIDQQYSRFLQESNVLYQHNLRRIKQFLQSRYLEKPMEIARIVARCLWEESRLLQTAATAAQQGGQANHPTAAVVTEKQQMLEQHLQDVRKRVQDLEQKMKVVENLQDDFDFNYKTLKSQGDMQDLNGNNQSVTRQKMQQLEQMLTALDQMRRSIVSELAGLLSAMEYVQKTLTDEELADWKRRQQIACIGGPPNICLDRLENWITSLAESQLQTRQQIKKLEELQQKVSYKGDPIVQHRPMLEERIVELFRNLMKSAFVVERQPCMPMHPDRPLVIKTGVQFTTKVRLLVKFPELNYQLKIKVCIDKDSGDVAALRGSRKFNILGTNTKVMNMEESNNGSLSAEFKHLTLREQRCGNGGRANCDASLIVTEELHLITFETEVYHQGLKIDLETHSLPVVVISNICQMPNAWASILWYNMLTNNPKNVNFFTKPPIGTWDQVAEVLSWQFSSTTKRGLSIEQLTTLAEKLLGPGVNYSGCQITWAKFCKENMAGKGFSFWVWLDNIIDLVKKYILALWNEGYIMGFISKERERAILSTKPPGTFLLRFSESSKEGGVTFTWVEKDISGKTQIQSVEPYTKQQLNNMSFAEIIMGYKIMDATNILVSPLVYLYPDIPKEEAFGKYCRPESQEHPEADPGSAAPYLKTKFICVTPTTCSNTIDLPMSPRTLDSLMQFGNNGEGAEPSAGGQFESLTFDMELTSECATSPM
Sequence of Transcription factor Sp1 (Homo sapiens) (P08047 whole entry, looked up): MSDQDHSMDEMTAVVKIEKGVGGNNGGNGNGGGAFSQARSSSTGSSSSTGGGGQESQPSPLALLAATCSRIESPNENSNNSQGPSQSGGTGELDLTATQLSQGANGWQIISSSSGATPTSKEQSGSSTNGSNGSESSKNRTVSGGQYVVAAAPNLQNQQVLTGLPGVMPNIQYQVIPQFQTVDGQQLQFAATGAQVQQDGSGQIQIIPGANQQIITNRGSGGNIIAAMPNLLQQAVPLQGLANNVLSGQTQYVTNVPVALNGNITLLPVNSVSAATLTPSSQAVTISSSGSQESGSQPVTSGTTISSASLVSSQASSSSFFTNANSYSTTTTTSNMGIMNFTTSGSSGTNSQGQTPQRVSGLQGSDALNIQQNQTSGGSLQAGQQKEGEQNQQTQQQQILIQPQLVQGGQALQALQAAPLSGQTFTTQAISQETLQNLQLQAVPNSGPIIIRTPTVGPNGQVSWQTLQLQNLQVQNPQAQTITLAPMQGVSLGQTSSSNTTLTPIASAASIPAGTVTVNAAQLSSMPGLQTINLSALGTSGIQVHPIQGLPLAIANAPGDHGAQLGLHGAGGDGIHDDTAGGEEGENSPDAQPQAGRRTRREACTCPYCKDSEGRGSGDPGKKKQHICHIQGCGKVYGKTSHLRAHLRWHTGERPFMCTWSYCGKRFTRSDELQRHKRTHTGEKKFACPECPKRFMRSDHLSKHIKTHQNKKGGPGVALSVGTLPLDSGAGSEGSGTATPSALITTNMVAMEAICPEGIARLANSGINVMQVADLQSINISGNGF
Sequence of X-box-binding protein 1 (Homo sapiens) (P17861 whole entry, looked up): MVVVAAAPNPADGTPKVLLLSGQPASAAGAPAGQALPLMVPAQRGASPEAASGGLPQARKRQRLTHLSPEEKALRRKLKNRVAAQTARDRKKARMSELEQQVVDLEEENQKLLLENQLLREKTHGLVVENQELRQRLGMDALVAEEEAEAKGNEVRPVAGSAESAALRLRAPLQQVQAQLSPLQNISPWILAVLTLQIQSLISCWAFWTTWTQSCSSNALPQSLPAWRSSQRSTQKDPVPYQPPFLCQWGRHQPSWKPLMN
Sequence of Steroid hormone receptor ERR1 (Homo sapiens) (P11474 whole entry, looked up, the tested form may be a part): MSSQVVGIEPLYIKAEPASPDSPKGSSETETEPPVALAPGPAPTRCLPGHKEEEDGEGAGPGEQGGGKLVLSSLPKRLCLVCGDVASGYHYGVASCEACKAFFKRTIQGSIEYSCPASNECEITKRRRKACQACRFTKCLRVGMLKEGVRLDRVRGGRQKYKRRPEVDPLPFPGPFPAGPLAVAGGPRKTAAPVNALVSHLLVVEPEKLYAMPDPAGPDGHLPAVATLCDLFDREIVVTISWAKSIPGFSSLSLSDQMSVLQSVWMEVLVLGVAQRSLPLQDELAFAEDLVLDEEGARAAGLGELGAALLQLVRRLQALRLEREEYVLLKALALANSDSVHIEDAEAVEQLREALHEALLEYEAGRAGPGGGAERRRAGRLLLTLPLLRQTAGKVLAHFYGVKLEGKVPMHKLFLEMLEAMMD
Sequence of Estrogen receptor (Homo sapiens) (P03372 whole entry, looked up, the tested form may be a part): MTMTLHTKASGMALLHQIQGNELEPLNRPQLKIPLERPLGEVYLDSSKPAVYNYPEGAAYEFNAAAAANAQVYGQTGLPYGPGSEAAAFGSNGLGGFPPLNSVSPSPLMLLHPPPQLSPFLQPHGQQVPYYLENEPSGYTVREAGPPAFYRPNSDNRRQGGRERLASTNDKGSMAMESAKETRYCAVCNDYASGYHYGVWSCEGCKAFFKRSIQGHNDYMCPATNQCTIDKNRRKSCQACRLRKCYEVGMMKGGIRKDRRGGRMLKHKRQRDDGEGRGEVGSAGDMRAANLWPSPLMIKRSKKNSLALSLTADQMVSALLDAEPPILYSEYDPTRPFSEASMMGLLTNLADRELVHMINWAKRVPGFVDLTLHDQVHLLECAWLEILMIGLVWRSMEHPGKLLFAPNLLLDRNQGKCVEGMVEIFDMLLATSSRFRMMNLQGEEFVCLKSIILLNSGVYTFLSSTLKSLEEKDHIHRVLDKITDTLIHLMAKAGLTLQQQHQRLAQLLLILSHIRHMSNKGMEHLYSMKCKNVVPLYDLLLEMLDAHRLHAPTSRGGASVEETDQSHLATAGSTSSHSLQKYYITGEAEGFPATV
Sequence of Nuclear receptor subfamily 1 group I member 3 (Homo sapiens) (Q14994 whole entry, looked up, the tested form may be a part): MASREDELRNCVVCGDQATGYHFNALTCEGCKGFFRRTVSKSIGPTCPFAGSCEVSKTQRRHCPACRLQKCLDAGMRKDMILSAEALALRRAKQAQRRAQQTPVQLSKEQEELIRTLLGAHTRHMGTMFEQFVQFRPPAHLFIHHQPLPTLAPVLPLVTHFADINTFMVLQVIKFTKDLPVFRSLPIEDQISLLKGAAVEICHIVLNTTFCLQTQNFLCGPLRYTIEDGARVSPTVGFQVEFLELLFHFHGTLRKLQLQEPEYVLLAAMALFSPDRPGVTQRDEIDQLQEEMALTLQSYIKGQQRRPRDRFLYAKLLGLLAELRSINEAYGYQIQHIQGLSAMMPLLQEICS

On to `C=C(C)C(=O)OCCC(C)OC(=O)C(=C)C` (configuration not stated), for which the result in [1], in assay [2], in assay [4], in [5], in assay [6] and in assay [7] was inactive. The molecule was called inactive in assay [8], in assay [9], in assay [10], in [11], in assay [12] and in assay [13]. Besides, the result in assay [14], in [15], in assay [16] and in assay [17] was inactive. For the same molecule, the AC50 in assay [3] is 56.2 µM (active).
Regarding `CCOC(=O)CC(C)C`, the result in assay [1], in [2], in assay [3], in [4], in assay [5] and in [6] was inactive. The outcome in [7], in assay [8], in [9], in assay [10], in [11] and in [12] was inactive. The molecule was classed as inactive in assay [13], in assay [16], in [17] and in assay [18].
With `CC(=O)c1cccnc1`, the outcome in [1], in [2], in assay [3], in assay [4], in [5] and in assay [6] was inactive. For the same molecule, the molecule was called inactive in assay [7], in assay [8], in assay [9], in assay [10], in [19] and in assay [12]. Further, the call in [13], in [16] and in assay [17] was inactive.
Consider `Cc1cc(O)c2c(c1)C(=O)c1cc(O)cc(O)c1C2=O`, for which the AC50 was 14.9 µM (active) in assay [1], 12 µM (active) in assay [4], 8.81 µM (active) in assay [7] and 9.89 µM (active) in assay [16]. The result in assay [2], in assay [3], in assay [5], in assay [6], in [9] and in [10] was inactive. For the same molecule, the call in [11], in assay [12], in assay [20] and in assay [15] was inactive.

(Values after PubChem BioAssay (EPA / NIEHS).)
